# Measurements reported in PubChem BioAssay (NCI).
# The panel holds about 83,000 compounds, 20% with a hit somewhere; the sample as a whole holds those more often.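 The endpoint reported here, percent growth, reads 100 for growth as untreated, 0 for no net growth and -100 for all cells dead.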 A number with no mark means an inactive call. Activity calls are given as the source filed them. The calls were made as follows: active = growth percent below 10; inactive = the rest.
# Experiments:
# Test in all cases: NCI-60 one-dose screen, 48 h (100 = growth as untreated, 0 = no growth, -100 = all killed)
# Details in all cases: 10 µM unless noted
# [1] = tested on: NCI-H226 lung
# [2] = tested on: NCI-H322M lung
# [3] = tested on: HOP-62 NSCLC
# [4] = tested on: NCI-H460 lung
# [5] = tested on: HOP-92 NSCLC
# [6] = tested on: NCI-H522 lung
# [7] = tested on: A549/ATCC NSCLC
# [8] = tested on: 786-0 renal
# [9] = tested on: DU-145 prostate
# [10] = tested on: COLO 205 colon
SMILES,growth [1],growth [2],growth [3],growth [4],growth [5],growth [6],growth [7],growth [8],growth [9],growth [10]
O=C1c2c(c3c4cc(Br)ccc4[nH]c3c3ccc4ccccc4c23)C(=O)N1CCO,88.9%,96.8%,96.3%,62.5%,103%,76.5%,91.7%,100%,103%,
CC1=C(C)C(=O)C(Nc2cccc(C(F)(F)F)c2)=C(Cl)C1=O,90.9%,101%,91%,94.9%,48.9%,17.7%,96.8%,102%,99.7%,
N#Cc1c(-c2ccc(Cl)cc2)nc2c(-c3ccccc3)c(Nc3ccccc3)nn2c1N,41.5%,64%,57.5%,-8.88% (active),35.2%,72.3%,29.5%,25.1%,63.6%,57%
C=C1CC[C@H]2[C@@](C)(CCC3OC(c4ccc(OCc5cn(C6CC(OC(C)=O)C(OC(C)=O)C(COC(C)=O)O6)nn5)cc4)OC[C@]32C)[C@@H]1/C=C/C1=CCOC1=O (stereo partly drawn),74.5%,100%,85.5%,85.8%,65.6%,82.2%,82.8%,95.1%,90%,82.3%
CN(C)CCCOc1c2ccccc2nc2c1oc1ccc(Cl)cc12,-6.99% (active),-9.94% (active),14.2%,4.37% (active),3.66% (active),-57.1% (active),-2.75% (active),7.33% (active),-1.68% (active),
CC(C)(C)Nc1nc2c(OCCc3ccccc3)cccn2c1-c1ccc(O)cc1,63%,89.9%,80.3%,45.8%,28.3%,57.5%,48.6%,73.3%,97.3%,
Cc1ccc2c(n1)C(=O)C(Cl)=C(Nc1cccc(C(C)C)c1)C2=O,35.4%,85%,89.1%,78.8%,110%,23.4%,29.9%,68.4%,22.5%,
Cc1ccc(/C=C/c2nn3c(-c4ccco4)nnc3s2)cc1C,106%,97.1%,100%,104%,93.9%,104%,94%,100%,103%,
O=C(Oc1ccc2ccc(=O)oc2c1)c1ccc(Cl)cc1,104%,99%,108%,103%,95.2%,105%,94.2%,100%,108%,114%
Nc1c(C(=O)c2ccc(Br)cc2)oc2nc(-c3cnccn3)cc(-c3cccs3)c12,98.6%,103%,94%,97.2%,90.8%,98.8%,103%,102%,107%,
COc1ccc(NC(=O)c2sc3nc(-c4cnccn4)cc(-c4cccs4)c3c2N)cc1,35.5%,82.3%,84.4%,55.3%,57.7%,78.2%,72.5%,62.7%,88.9%,64.7%
CN(C)CCCNc1c2ccc(Cl)cc2nc2c1oc1ccccc12,1.58% (active),-9.39% (active),46.9%,-3.28% (active),-1.97% (active),2.37% (active),-40.4% (active),2.06% (active),4% (active),
Cc1ccc(C(=O)Nc2cccc(C(F)(F)F)c2)cc1Nc1nc(-c2cnccn2)nc2c1cnn2C,71.6%,73%,46.6%,69.9%,35.3%,73.2%,70.8%,74%,96.6%,
CC(=O)Oc1ccccc1C(=O)Nc1cc(C(C)C)ccc1C,9.84% (active),11.7%,19.6%,9.6% (active),-19.5% (active),4.56% (active),13.1%,25.6%,23.1%,
O=C(N/N=C/c1ccco1)c1[nH]c2ccc(Br)cc2c1-c1ccccc1,50.1%,42.1%,35.4%,2.19% (active),48.7%,-39.7% (active),35.4%,16.4%,13.4%,
O=C1Nc2ccccc2Oc2ccc(S(=O)(=O)CC3CO3)cc21 (stereo not drawn),95.7%,93.7%,101%,79.5%,88.8%,32.8%,77.2%,98.1%,61.2%,
COc1cc(OC)c(C2C(Cl)C(=O)N2Nc2ncnc3ccccc23)cc1OC (stereo not drawn),90.3%,92.3%,100%,107%,102%,94.2%,105%,98.6%,109%,
COc1cc(/C=C/C(=O)c2cc(OC)c(OC)c(OC)c2)ccc1OCc1ccc(F)cc1,49.5%,49.7%,36.2%,54%,44.7%,56.4%,51.2%,62.8%,58.3%,
COc1ccc(-c2nc3ccc(-c4nnc(SCC(=O)Nc5ccc(C(=O)/C=C/c6ccccc6)cc5)o4)cc3[nH]2)cc1OC,98.2%,102%,101%,106%,98.4%,98.4%,102%,99.3%,107%,
Cc1cc2nc3c4cc(Cl)ccc4n(CC(=S)NCCN(C)C)c3nc2cc1C,-60.4% (active),40.1%,50.1%,-90.2% (active),,-49.4% (active),-69.9% (active),-95.6% (active),-51.6% (active),-39% (active)
CCN1C(=S)N(c2ccccc2)C2NC(=O)N(/N=C/C=C/c3ccccc3OC)C21 (stereo not drawn),98.9%,94.9%,80.6%,89.2%,,89%,87.9%,96.1%,101%,122%
O=C(c1ccc(Cl)cc1)C1[C@H](c2ccc(Cl)cc2)[C@@H](c2ccccc2)NC12C(=O)Nc1ccc(Br)cc12 (stereo partly drawn),38.1%,56.2%,58.6%,8.65% (active),,66%,29.2%,24.6%,46.8%,55.9%
COc1ccc(N/N=C/c2c(-c3ccc(S(C)(=O)=O)cc3)nc3ccccn23)cc1,71%,50%,57.4%,21.8%,,3.48% (active),36.9%,48%,40.1%,55.1%
O=C(N/N=C/c1ccc([N+](=O)[O-])o1)c1[nH]c2ccc(Br)cc2c1-c1ccccc1,15.8%,41.2%,24.2%,-31.4% (active),,-26.3% (active),21.6%,-5.08% (active),16.2%,5.51% (active)
COc1cccc(N2CCN(c3ncnc4c3[nH]c3ccc(F)cc34)C[C@@H]2C)c1,-60.5% (active),-39.9% (active),-54.2% (active),-17.2% (active),,-91.8% (active),2.18% (active),-58.5% (active),-67.3% (active),-88.5% (active)
CC1=C(C)C(=O)C(Nc2ccccc2)=C(Cl)C1=O,96.9%,99.3%,92.6%,95.7%,,83.5%,99.8%,99.2%,101%,107%
